Experimental data reported in PubChem BioAssay (Tox21).
Records with an inconclusive call do not appear. Calls of active or inactive are those of the source. Unless noted, the call rests on the fitted dose curve; in most records, active means well fitted curve in the direction sought with a large enough effect in the repeat runs; inconclusive means weak or mixed curves; inactive means no such curve, though single readings can be large; an effect the other way counts as inactive or inconclusive.

Tests used:
[1] = qHTS assay for identifying genotoxic compounds that show differential cytotoxicity against isogenic chicken DT40 cell lines with known DNA damage response pathways - wild type cell line (AID 743012); further: nearly all actives have a fitted effect of over 60% in size; further: potency means the concentration at half of the fitted maximal effect
Summary of the method: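 Parental DNA repair-proficient DT40 cells, 300 per well, were pre-incubated ~0.5 h at 37 C/5% CO2, pin-dosed with compounds in DMSO, then incubated 40 h. Viability was read as CellTiter-Glo luminescence after 30 min at room temperature.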

[2] = qHTS assay for identifying genotoxic compounds that show differential cytotoxicity against isogenic chicken DT40 cell lines with known DNA damage response pathways - Rev3 mutant cell line (AID 743014); further: nearly all actives have a fitted effect of over 55% in size; further: potency means the concentration at half of the fitted maximal effect
[3] = qHTS assay for identifying genotoxic compounds that show differential cytotoxicity against isogenic chicken DT40 cell lines with known DNA damage response pathways - Rad54/Ku70 mutant cell line (AID 743015); further: nearly all actives have a fitted effect of over 60% in size; further: potency means the concentration at half of the fitted maximal effect
[4] = qHTS assay to identify small molecule antagonists of the androgen receptor (AR) signaling pathway - cell viability counter screen (AID 743033; further: nearly all actives have a fitted effect of over 45% in size)
[5] = qHTS assay to identify small molecule antagonists of the androgen receptor (AR) signaling pathway using the MDA cell line - cell viability counter screen (AID 743041; further: nearly all actives have a fitted effect of over 45% in size; further: potency means the concentration at half of the fitted maximal effect)
Summary of the method: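 Viability counter screen run alongside the AR antagonist reporter: cells seeded 5 h before compound, R1881 added, 16 h incubation at 37C without CO2, fluorescent CellTiter-Fluor signal quantified.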

[6] = qHTS assay to identify small molecule antagonists of the thyroid receptor (TR) signaling pathway (AID 743065); further: nearly all actives have a fitted effect of over 55% in size; further: potency means the concentration at half of the fitted maximal effect
Summary of the method: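 GH3.TRE-Luc rat pituitary cells carrying two TR response elements driving luciferase were plated for 4 h, given compound plus 1 nM T3 (final), and incubated 23.5 h at 37 C. ONE-Glo luminescence measured reporter inhibition; CellTiter-Fluor fluorescence tracked cytotoxicity.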

[7] = test system: thyroid hormone receptor (rat, GH3 cells); assay: qHTS assay to identify small molecule agonists of the thyroid receptor (TR) signaling pathway (AID 743066; calls by dose curve)
[8] = qHTS assay to identify small molecule antagonists of the estrogen receptor alpha (ER-alpha) signaling pathway - cell viability counter screen (AID 743074; calls by dose curve;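 further: HEK293 cells carrying ER-alpha-UAS-bla reporter stimulated with 17beta-estradiol; nearly all actives have a fitted effect of over 45% in size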)
Aromatase (Homo sapiens) = Aromatase (Homo sapiens) (UniProt P11511); assay: qHTS assay to identify aromatase inhibitors (AID 743083); further: nearly all actives have a fitted effect of over 55% in size; further: potency means the concentration at half of the fitted maximal effect
Sequence of Aromatase (Homo sapiens) (P11511 whole entry, looked up): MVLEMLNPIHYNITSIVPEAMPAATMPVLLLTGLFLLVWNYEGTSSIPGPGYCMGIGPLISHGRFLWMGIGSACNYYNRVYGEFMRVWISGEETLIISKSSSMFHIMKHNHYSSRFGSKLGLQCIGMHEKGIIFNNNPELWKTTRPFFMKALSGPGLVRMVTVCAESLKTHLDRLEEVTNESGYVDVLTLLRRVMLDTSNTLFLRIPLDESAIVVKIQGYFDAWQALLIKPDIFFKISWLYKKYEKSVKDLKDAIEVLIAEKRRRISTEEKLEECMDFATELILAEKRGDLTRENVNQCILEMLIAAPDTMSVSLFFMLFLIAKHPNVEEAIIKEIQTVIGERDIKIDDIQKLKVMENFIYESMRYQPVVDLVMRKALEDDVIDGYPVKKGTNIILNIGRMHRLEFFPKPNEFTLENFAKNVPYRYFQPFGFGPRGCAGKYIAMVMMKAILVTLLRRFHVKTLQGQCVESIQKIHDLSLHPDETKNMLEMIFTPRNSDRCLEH

[9] = qHTS assay to identify aromatase inhibitors - cell viability counter screen (AID 743084);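 further: cells stimulated with testosterone during compound exposure; nearly all actives have a fitted effect of over 55% in size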; further: potency means the concentration at half of the fitted maximal effect
[10] = target: Androgen receptor (Homo sapiens) (UniProt P10275); assay: qHTS assay to identify small molecule agonists of the androgen receptor (AR) signaling pathway using the MDA cell line (AID 743040; further: nearly all actives have a fitted effect of over 20% in size; further: potency means the concentration at half of the fitted maximal effect)
Sequence of Androgen receptor (Homo sapiens) (P10275 whole entry, looked up): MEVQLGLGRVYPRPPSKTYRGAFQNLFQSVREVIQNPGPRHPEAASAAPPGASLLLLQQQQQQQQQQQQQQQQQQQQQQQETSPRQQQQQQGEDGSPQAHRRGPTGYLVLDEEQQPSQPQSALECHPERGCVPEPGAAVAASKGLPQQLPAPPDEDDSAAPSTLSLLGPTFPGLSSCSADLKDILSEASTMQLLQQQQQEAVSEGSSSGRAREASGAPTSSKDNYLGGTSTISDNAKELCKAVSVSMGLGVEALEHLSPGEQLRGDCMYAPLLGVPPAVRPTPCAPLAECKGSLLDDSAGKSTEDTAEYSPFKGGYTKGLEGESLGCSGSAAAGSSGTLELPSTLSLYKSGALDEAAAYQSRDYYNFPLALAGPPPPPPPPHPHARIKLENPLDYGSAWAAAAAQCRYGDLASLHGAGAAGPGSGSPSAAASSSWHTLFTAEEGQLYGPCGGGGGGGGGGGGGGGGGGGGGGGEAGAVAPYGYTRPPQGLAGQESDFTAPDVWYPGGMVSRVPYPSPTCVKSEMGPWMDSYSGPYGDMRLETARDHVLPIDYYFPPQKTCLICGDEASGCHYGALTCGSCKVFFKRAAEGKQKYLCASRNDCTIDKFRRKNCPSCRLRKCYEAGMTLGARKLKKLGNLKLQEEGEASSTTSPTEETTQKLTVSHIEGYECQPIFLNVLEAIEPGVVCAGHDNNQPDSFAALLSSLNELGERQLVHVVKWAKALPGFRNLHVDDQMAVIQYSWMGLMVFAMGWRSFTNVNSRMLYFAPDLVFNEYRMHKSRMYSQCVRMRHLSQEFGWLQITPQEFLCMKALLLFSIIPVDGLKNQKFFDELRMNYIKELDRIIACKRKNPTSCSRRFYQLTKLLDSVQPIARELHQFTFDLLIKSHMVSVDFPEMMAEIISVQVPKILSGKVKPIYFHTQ
Summary of the method: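 Luminescence from ONE-Glo, read after 30 min at room temperature, reflects MMTV-driven luciferase in MDA-kb2 cells (AR- and GR-responsive). Treatment lasted 16 h at 37C, 0% CO2.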

[11] = target: Androgen receptor (Homo sapiens) (UniProt P10275); assay: qHTS assay to identify small molecule antagonists of the androgen receptor (AR) signaling pathway using the MDA cell line (AID 743042; further: nearly all actives have a fitted effect of over 55% in size; further: potency means the concentration at half of the fitted maximal effect)
Summary of the method: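 MDA-kb2 cells (human breast carcinoma, stably carrying an MMTV-luciferase reporter responsive to AR and GR) were plated at 3,000 cells/well and preincubated 5 hr at 37C, then given compound plus R1881 agonist for 16 h. ONE-Glo luminescence was read.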

[12] = qHTS assay to identify small molecule antagonists of the thyroid receptor (TR) signaling pathway - cell viability counter screen (AID 743064); further: nearly all actives have a fitted effect of over 50% in size; further: potency means the concentration at half of the fitted maximal effect
Summary of the method: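 GH3.TRE-Luc rat pituitary cells dosed after 4 hr plating, co-stimulated with T3 at 1 nM final, incubated 23.5 h at 37 C. Viability measured in the same wells by CellTiter-Fluor fluorescence after 30 min further at 37 C.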

[13] = target: Estrogen receptor (Homo sapiens) (UniProt P03372); assay: qHTS assay to identify small molecule agonists of the estrogen receptor alpha (ER-alpha) signaling pathway using the BG1 cell line (AID 743079); conditions: BG1Luc4E2 cells, ERE-luciferase agonist, 22 h; activation: at 70.3 µM (top of the series); further: nearly all actives have a fitted effect of over 20% in size; further: potency means the concentration at half of the fitted maximal effect
Sequence of Estrogen receptor (Homo sapiens) (P03372 whole entry, looked up): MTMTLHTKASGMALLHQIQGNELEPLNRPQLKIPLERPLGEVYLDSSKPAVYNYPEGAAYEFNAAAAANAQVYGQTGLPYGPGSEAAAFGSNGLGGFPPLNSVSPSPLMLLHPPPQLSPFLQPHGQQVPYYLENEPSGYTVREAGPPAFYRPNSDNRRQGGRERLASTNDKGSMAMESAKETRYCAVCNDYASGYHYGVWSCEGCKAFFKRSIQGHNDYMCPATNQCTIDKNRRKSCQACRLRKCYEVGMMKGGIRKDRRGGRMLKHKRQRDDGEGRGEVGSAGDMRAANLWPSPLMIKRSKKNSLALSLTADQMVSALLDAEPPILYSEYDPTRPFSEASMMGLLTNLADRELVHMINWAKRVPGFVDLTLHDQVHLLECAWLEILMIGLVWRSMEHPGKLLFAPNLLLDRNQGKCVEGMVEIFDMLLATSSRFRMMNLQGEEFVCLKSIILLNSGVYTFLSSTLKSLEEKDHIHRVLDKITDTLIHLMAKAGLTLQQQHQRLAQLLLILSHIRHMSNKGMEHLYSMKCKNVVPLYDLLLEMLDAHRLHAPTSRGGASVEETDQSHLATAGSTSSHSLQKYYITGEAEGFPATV

[14] = qHTS assay to identify small molecule antagonists of the estrogen receptor alpha (ER-alpha) signaling pathway using the BG1 cell line - cell viability counter screen (AID 743081);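 further: compound given together with 17beta-estradiol as the ER stimulus; nearly all actives have a fitted effect of over 45% in size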
[15] = target: Estrogen receptor (Homo sapiens) (UniProt P03372); assay: qHTS assay to identify small molecule agonists of the estrogen receptor alpha (ER-alpha) signaling pathway (AID 743075; calls by dose curve;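 further: HEK293 GripTite cells with ER-alpha and UAS-driven beta-lactamase reporter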)
[16] = qHTS assay to identify small molecule antagonists of the glucocorticoid receptor (GR) signaling pathway - cell viability counter screen (AID 720693); further: nearly all actives have a fitted effect of over 55% in size; further: potency means the concentration at half of the fitted maximal effect
[17] = qHTS assay to identify small molecule antagonists of the estrogen receptor alpha (ER-alpha) signaling pathway using the BG1 cell line (AID 743080; calls by dose curve;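 further: BG1 cells stimulated with 17beta-estradiol alongside compound; nearly all actives have a fitted effect of over 25% in size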)
Summary of the method: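 Readout is ONE-Glo luminescence, taken 30 min at room temperature after reagent addition, preceded by a CellTiter-Fluor viability read; BG1-Luc-4E2 cells had received compound and 17beta-estradiol for 21.5 h at 37 C.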

[18] = target: Estrogen receptor (Homo sapiens) (UniProt P03372); assay: qHTS assay to identify small molecule antagonists of the estrogen receptor alpha (ER-alpha) signaling pathway (AID 743069; active means well fitted curve in the direction sought with a large enough effect in the signal ratio in the repeat runs, not every such curve was filed as active; the % refers to the signal ratio)
Summary of the method: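 Estradiol-stimulated ER-alpha-UAS-bla HEK293 cells, 18 hr compound exposure at 37C. LiveBLAzer B/G substrate, 2 hr RT, fluorescence read.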

[19] = target: Androgen receptor (Homo sapiens) (UniProt P10275); assay: qHTS assay to identify small molecule agonists of the androgen receptor (AR) signaling pathway (AID 743036; active means well fitted activation curve with a large enough effect in the signal ratio in the repeat runs, with a control signal flat, not every such curve was filed as active; the % refers to the signal ratio; further: potency means the concentration at half of the fitted maximal effect)
Summary of the method: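 AR-UAS-bla HEK293 cells, plated 4 h before dosing, were treated with compound for 16 h at 37C. beta-Lactamase reporter read after 2 h with LiveBLAzer B/G FRET substrate at room temperature.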

Measured: Potency

CC[C@@H]([C@H](C)O)n1ncn(-c2ccc(N3CCN(c4ccc(OC[C@@H]5CO[C@@](Cn6cncn6)(c6ccc(F)cc6F)C5)cc4)CC3)cc2)c1=O
inactive: [4] | [5] | [7] | [8] | Aromatase (Homo sapiens) | [9]
active: [1] 1.19 µM | [2] 1.88 µM | [3] 1.68 µM | [6] 26.6 µM

COCc1c(C(C)C)nc(C(C)C)c(/C=C/[C@@H](O)C[C@@H](O)CC(=O)O)c1-c1ccc(F)cc1
inactive: [5] | [11] | [12] | [7] | [8] | [14] | [9]
active: [1] 0.075 µM | [2] 0.0133 µM | [3] 0.298 µM | [10] 13.3 µM | [6] 11.9 µM | [13] 11.9 µM

Cc1ccc(Nc2nccc(N(C)c3ccc4c(C)n(C)nc4c3)n2)cc1S(N)(=O)=O
active: [1] 9.44 µM | [2] 11.9 µM | [11] 11.9 µM | [6] 6.68 µM
inactive: [4] | [10] | [12] | [7] | [15]

Nc1ccc(C(=O)OCCCOC(=O)c2ccc(N)cc2)cc1
inactive: [16] | [5] | [12] | [7] | [8] | [15] | [17] | [14] | [9]
active: Aromatase (Homo sapiens) 30.6 µM

Cc1nc2ccccn2c(=O)c1CCN1CCC(C(=O)c2ccc(F)cc2)CC1
not listed: [1] | [3] | [4] | [6] | [10] | [11] | [17] | [19]
inactive: all other assays above

CCCOc1ccc(S(=O)(=O)N2CCN(CC)CC2)cc1-c1nc2c(CC)n(Cc3ccccn3)nc2c(=O)[nH]1
not listed: [1] | [2] | [3] | [6] | [10] | [11] | [19]
inactive: all other assays above

CCCCCCCCCCCC[N+](C)(C)CC(=O)[O-]
active: [1] 27.3 µM | [2] 27.3 µM | [6] 54.5 µM
inactive: [5] | [7] | [8] | [15] | [13] | [17] | [14] | Aromatase (Homo sapiens) | [9]

CCCCC/C(=C\c1ccccc1)CO
inactive: [16] | [5] | [7] | [8] | [14]
active: [12] 48 µM | Aromatase (Homo sapiens) 30.3 µM

ON(Cc1ccccc1)Cc1ccccc1
not listed: [16]
inactive: all other assays above

CN(C)CCOC1=Cc2ccccc2Sc2ccc(Cl)cc21
inactive: [18] | [15] | [13] | [17] | [14]
active: [1] 5.31 µM | [2] 6.68 µM | [3] 5.96 µM | [12] 10.6 µM | [6] 9.44 µM

CC(=O)OCC(=O)[C@H]1CC[C@H]2[C@@H]3CCC4=CC(=O)CC[C@]4(C)[C@H]3CC[C@]12C
active: [19] 0.0301 µM | [10] 9.44 µM | [6] 13.3 µM | [13] 4.22 µM
not listed: [1] | [2] | [3]
inactive: all other assays above

CNC(=S)NC
active: [1] 61.1 µM | [2] 43.3 µM | [3] 61.1 µM
not listed: [4] | [5] | [6] | [11] | [16] | [19]
inactive: all other assays above

CC(C)(O)c1ccccc1CC[C@@H](SCC1(CC(=O)O)CC1)c1cccc(/C=C/c2ccc3ccc(Cl)cc3n2)c1
inactive: [1] | [2] | [3] | [4] | [10] | [5] | [11] | [15] | [14] | Aromatase (Homo sapiens) | [9]

O=C(Nc1ccccc1)Nc1ccccc1
active: [2] 48.8 µM | [13] 19.4 µM
inactive: [16] | [5] | [12] | [7] | [18] | [8] | [15] | [14] | Aromatase (Homo sapiens) | [9]

CO[C@@]12[C@H](COC(N)=O)C3=C(C(=O)C(C)=C(N)C3=O)N1C[C@@H]1N[C@@H]12
inactive: [4]
active: [16] 23.9 µM | [12] 2.37 µM | [6] 1.33 µM | Aromatase (Homo sapiens) 29.8 µM

Cc1cc2nc3ccc(=[N+](C)C)cc-3sc2cc1N
inactive: [10] | [8] | [15] | [14]
active: [1] 0.596 µM | [2] 2.11 µM | [3] 0.596 µM | [5] 8.41 µM | [11] 4.22 µM | [12] 26.6 µM | [6] 21.1 µM | Aromatase (Homo sapiens) 5.31 µM | [9] 26.6 µM
